Assay [1] can be described thus: qHTS assay to identify small molecule antagonists of the vitamin D receptor (VDR) signaling pathway - cell viability counter screen (AID 743225). Further: nearly all actives have a fitted effect of over 50% in size. Further: potency means the concentration at half of the fitted maximal effect. The gist of the method:
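Same-well multiplex: following 16 h treatment of HEK 293T cells carrying a UAS-driven beta-lactamase reporter with compound and agonist (3 nM final), and a 2 h FRET substrate step, CellTiter-Glo was added and luminescence read after 30 min.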

The nature of assay [2]: qHTS assay to identify small molecule agonists of the NFkB signaling pathway - cell viability counter screen (AID 1159515; calls by dose curve; further: nearly all actives have a fitted effect of over 55% in size; further: potency means the concentration at half of the fitted maximal effect). The gist of the method:
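5 hr compound treatment of NFkB-bla ME-180 cells (2,000/well, seeded overnight beforehand), followed by reporter substrate for 1.5 hr. CellTiter-Glo added afterward; luminescence after 30 min RT.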

Assay [3] can be described thus: qHTS assay to identify small molecule antagonists of the retinoid-related orphan receptor gamma (ROR-gamma) signaling pathway - cell viability counter screen (AID 1159520). Further: nearly all actives have a fitted effect of over 50% in size. Further: potency means the concentration at half of the fitted maximal effect. The gist of the method:
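Tet-on ROR gamma CHO cells (1,000/well) were plated 4 hr, given compounds in DMSO for 2 hr at 37 C, then induced with 1 uM final doxycycline for 16 hr. Viability was read as ATP by CellTiter-Glo luminescence after 30 min.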
For orientation: qHTS replaces the single test concentration by a dilution series.

Assay [4] deals with Nuclear receptor ROR-gamma (Homo sapiens) (UniProt P51449). Put plainly: qHTS assay to identify small molecule antagonists of the retinoid-related orphan receptor gamma (ROR-gamma) signaling pathway (AID 1159521; further: nearly all actives have a fitted effect of over 50% in size; further: potency means the concentration at half of the fitted maximal effect). The gist of the method: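 Inducible-expression reporter assay: doxycycline (1 uM final) switched on RORγ in CHO cells bearing a ROR response element-luciferase construct, with test compounds present from 2 h beforehand. Decreased luminescence after 16 h defined antagonist activity.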

Assay [5] can be described thus: qHTS assay to identify small molecule agonists of the AP-1 signaling pathway - cell viability counter screen (AID 1159525; calls by dose curve; further: nearly all actives have a fitted effect of over 55% in size; further: potency means the concentration at half of the fitted maximal effect). The gist of the method:
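ME-180 AP-1-bla, 2500 cells/well, Opti-MEM + 0.5% dialyzed FBS; overnight 37 °C; cpd 15-pt titration, 5 h 37 °C; CellTiter-Glo 30 min RT; luminescence read; normalised to TOAB and DMSO controls.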

Assay [6] in a line: qHTS assay to identify small molecule agonists of the RXR signaling pathway - cell viability counter screen (AID 1159529). Further: nearly all actives have a fitted effect of over 50% in size. Further: potency means the concentration at half of the fitted maximal effect. The gist of the method: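 Counter screen: CellTiter-Glo luminescence. Cells: RXR-alpha-UAS-bla HEK 293T. Medium: 2% charcoal-stripped FBS. Treatment: 16 h, 37 C. Reagent incubation: 30 min, RT.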
The nature of assay [7]: qHTS assay to identify small molecule antagonists of the retinoic acid receptor (RAR) signaling pathway (AID 1159552; further: nearly all actives have a fitted effect of over 50% in size; further: potency means the concentration at half of the fitted maximal effect). The gist of the method:
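Antagonism of retinol-induced RARE reporter activity was measured in C3RL4 cells. Exposure to compounds and 1 uM final retinol lasted 6 hr at 37 C, with luminescence as endpoint.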

Assay [8] is described as follows: qHTS assay to identify small molecule antagonists of the estrogen related receptor (ERR) signaling pathway from Tox21 library - cell viability counter screen (AID 1224834). Further: nearly all actives have a fitted effect of over 30% in size. Further: potency means the concentration at half of the fitted maximal effect. The gist of the method: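 CellTiter-Fluor fluorescence measured; ERR cells; 17.5 h compound incubation at 37 C; 30 min reagent step.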
Assay [9] can be described thus: qHTS assay to identify small molecule agonists of the vitamin D receptor (VDR) signaling pathway - cell viability counter screen (AID 743224). Further: nearly all actives have a fitted effect of over 50% in size. Further: potency means the concentration at half of the fitted maximal effect. The gist of the method:
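Here cell health was gauged by luminescent ATP detection (CellTiter-Glo, 30 min RT) in VDR-bla cells that had been incubated with test compounds for 16 h at 37C and 5% CO2.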

A short description of assay [10]: qHTS assay to identify small molecule antagonists of the retinoid acid receptor (RAR) signaling pathway - cell viability counter screen (AID 1159551). Further: nearly all actives have a fitted effect of over 35% in size. Further: potency means the concentration at half of the fitted maximal effect. The gist of the method: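 Seed C3RL4 cells; next day add compound, then retinol to 1 uM final; incubate 6 h at 37 C; add CellTiter-Glo; read luminescence after 30 min at RT.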
Assay [11] concerns the target Luciferin 4-monooxygenase (Photinus pyralis) (UniProt P08659). Put plainly: qHTS assay to identify small molecule inhibitors of firefly luciferase (AID 1224835). Further: nearly all actives have a fitted effect of over 25% in size. Further: potency means the concentration at half of the fitted maximal effect. The gist of the method:
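Quantitative HTS format; KM concentrations of both substrates. Purified P. pyralis FLuc activity quantified from luminescence images.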

Assay [12] can be described thus: qHTS assay to identify small molecule agonists of the AP-1 signaling pathway (AID 1159526; calls by dose curve; further: on the % scale 0 is the no-effect control and ±100 the full control effect).
Assay [13] is described as follows: qHTS assay to identify small molecule agonists of the retinoic acid receptor (RAR) signaling pathway (AID 1159553). Further: on the % scale 0 is the no-effect control and ±100 the full control effect. The gist of the method:
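Activation of retinol signaling was monitored via a RARE luciferase reporter in C3RL4 cells. After 6 hr compound treatment at 37 C, detection reagent was added for 30 min at room temperature before luminescence reading.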

Assay [14] is described as follows: qHTS assay to identify small molecule agonists of the estrogen related receptor (ERR) signaling pathway (AID 1224820). Further: on the % scale 0 is the no-effect control and ±100 the full control effect. The gist of the method:
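Cells: ERR line from NTP, 2,000/well. Pre-incubation 6 h, 37 C/5% CO2. Compound (DMSO) pin transfer, 18 h 37 C. One-Glo, 30 min RT, luminescence.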

Assay [15] is described as follows: qHTS assay to identify small molecule antagonists of the estrogen related receptor signaling pathway with the pleiotropic PPARgamma coactivator (PGC) cell viability counter screen (AID 1224822;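 further: series mostly up to about 46 µM; viability read after 17.5 h compound exposure; on the % scale 0 is the no-effect control and ±100 the full control effect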). The gist of the method: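 Compounds in DMSO, with positive and negative controls, were applied to PGC/ERR cells (2,000/well) and left 17.5 h at 37 C before CellTiter-Fluor detection.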

Assay [16] can be described thus: qHTS assay to identify small molecule agonists of the estrogen related receptor signaling pathway with the pleiotropic PPARgamma coactivator (PGC) (AID 1224823). Further: on the % scale 0 is the no-effect control and ±100 the full control effect. The gist of the method:
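Steps: plate PGC/ERR cells at 2,000 cells/well; incubate 6 h, 37 C/5% CO2; pin-transfer compounds (DMSO); incubate 18 h, 37 C; add One-Glo; 30 min RT; read luminescence.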

The target in assay [17] is Retinoic acid receptor RXR-alpha (Homo sapiens) (UniProt P19793). Put plainly: qHTS assay to identify small molecule agonists of the RXR signaling pathway (AID 1159527; calls by dose curve; further: on the % scale 0 is the no-effect control and ±100 the full control effect; nearly all actives have a fitted effect of over 35% in size). The gist of the method: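 Compounds in DMSO were added to RXR-alpha-UAS-bla HEK 293T cells kept in 2% charcoal-stripped serum, and incubated 16 hr at 37 C with 5% CO2. Reporter signal came from a 2 hr B/G FRET substrate step.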
Retinoic acid receptor RXR-alpha (Homo sapiens), sequence (P19793 whole entry, looked up): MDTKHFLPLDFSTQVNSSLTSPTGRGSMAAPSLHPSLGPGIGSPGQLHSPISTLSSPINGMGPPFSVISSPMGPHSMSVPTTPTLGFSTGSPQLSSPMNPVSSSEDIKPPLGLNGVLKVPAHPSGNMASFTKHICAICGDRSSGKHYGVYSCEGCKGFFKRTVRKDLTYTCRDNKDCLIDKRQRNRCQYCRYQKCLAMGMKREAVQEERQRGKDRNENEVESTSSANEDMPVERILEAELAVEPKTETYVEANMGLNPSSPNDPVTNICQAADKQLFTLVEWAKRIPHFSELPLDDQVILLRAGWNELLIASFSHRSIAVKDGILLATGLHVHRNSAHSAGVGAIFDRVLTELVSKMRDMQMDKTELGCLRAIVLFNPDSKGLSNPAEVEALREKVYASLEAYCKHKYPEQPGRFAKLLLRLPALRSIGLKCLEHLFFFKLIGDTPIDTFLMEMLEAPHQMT

Assay [18] in a line: qHTS assay to identify small molecule antagonists of the estrogen related receptor (ERR) signaling pathway (AID 1224819). The gist of the method:
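qHTS in ERR cells, 2,000/well, 1536 format. Cpd (DMSO) added after 6 h settle, 18 h 37 C. One-Glo luminescence, 30 min RT.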

The structures appear in SMILES notation. Results filed as inconclusive are left out. Values without a mark were called inactive. Active and inactive are the calls of the source. Unless noted, the call rests on the fitted dose curve; in most records, active means well fitted curve in the direction sought with a large enough effect in the repeat runs; inconclusive means weak or mixed curves; inactive means no such curve, though single readings can be large; an effect the other way counts as inactive or inconclusive.

Luciferin 4-monooxygenase (Photinus pyralis), sequence (P08659 whole entry, looked up): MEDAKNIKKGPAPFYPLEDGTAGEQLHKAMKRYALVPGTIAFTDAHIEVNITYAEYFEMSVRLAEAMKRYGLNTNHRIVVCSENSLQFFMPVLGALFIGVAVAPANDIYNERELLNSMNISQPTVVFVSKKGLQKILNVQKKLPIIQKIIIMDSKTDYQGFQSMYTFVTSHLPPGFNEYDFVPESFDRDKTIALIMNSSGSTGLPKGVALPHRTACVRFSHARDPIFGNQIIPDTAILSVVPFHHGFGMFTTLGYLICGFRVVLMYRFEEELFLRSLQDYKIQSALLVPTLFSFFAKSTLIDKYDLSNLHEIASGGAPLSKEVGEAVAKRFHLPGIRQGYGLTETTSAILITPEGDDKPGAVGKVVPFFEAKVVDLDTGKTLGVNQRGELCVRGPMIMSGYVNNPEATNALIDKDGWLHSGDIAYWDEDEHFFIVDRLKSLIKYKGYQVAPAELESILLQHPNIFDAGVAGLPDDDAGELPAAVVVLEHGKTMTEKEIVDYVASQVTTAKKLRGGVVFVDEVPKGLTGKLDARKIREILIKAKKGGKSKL

As to `Cc1cc(O)c(C(C)(C)C)cc1Sc1cc(C(C)(C)C)c(O)cc1C`, the Potency in assay [1] was 7.75 µM (active); in assay [2], 17.3 µM (active); in assay [3] it was 8.62 µM (active); in [4] it was 2.73 µM (active); in assay [5] it was 12.3 µM (active); in [6], 12.3 µM (active). Also, in assay [8], the Potency was 30.6 µM (active). Moreover, the Potency entry in assay [7] was “inactive”.
In the case of `CCC(C)Nc1ccc(NC(C)CC)cc1` (configuration not stated), the Potency in assay [9] was 17.7 µM (active); in [1], 8.88 µM (active); in [2], 44.5 µM (active); in assay [3], 31.2 µM (active); in assay [4] it was 27.8 µM (active); in assay [10] it was 39.3 µM (active). In addition, the Potency in assay [8] is 19.7 µM (active); in assay [11], 40.7 µM (active).
Consider `Nc1ccc2cc(S(=O)(=O)O)cc(O)c2c1N=Nc1ccccc1C(F)(F)F`, for which the Potency entry in assay [9], in assay [1], in assay [2], in [3], in assay [5] and in assay [12] was “inactive” in each case. Further, the Potency entry in [6], in [7] and in assay [13] was “inactive” each time. In assay [11], the Potency was 63.3 µM (active).
Take `CCN1/C(=C/C=C/c2sc3ccccc3[n+]2CC)Sc2ccccc21`: the Potency is 4.61 µM (active) in [9]; 11.6 µM (active) in [3]; 2.31 µM (active) in assay [4]; 14.6 µM (active) in [10]; 5.8 µM (active) in [8]; 9.52 µM (active) in assay [11]. Also, the Potency result in [1] and in assay [2] was “inactive” throughout. The viability change, negative = cytotoxic in assay [5] is -11.9% [at 15.8 µM].
For the molecule `CCCC(c1cc(C(C)(C)C)c(O)cc1C)c1cc(C(C)(C)C)c(O)cc1C`, the Potency was 7.86 µM (active) in [9]; 14 µM (active) in assay [1]; 11.1 µM (active) in assay [2]; 15.5 µM (active) in assay [3]; 13.9 µM (active) in assay [4]; 7 µM (active) in [5]. For the same molecule, the Potency in assay [6] is 11.1 µM (active); in assay [10] it was 27.6 µM (active); in assay [7], 27.6 µM (active); in [8], 19.6 µM (active). Also, in [11], the Potency entry is “inactive”.
As for `OCc1c[nH]c2ccccc12`, the Potency entry in [2], in assay [3], in assay [4], in [5], in [10] and in [13] was “inactive” in each case. Moreover, in assay [15], the Potency result is “inactive”. Further, the molecule was called inactive in [14] and in assay [16].
As to `COc1cccc2c1C(=O)c1c(O)c3c(c(O)c1C2=O)C[C@@](O)(C(=O)CO)C[C@@H]3O[C@H]1C[C@H](N)[C@H](O[C@@H]2CCCCO2)[C@H](C)O1`, the Potency result in assay [9], in [1], in assay [2], in [4], in assay [10] and in [13] was “inactive” throughout. Besides, the figures for the Potency in assay [3] and in [8] were 5.31 µM (active) and 9.44 µM (active), respectively.
With `Clc1ccc2nsnc2c1NC1=NCCN1`, the Potency entry in assay [1], in assay [2], in [3], in assay [5], in [12] and in assay [17] was “inactive” in each case. Besides, the Potency result in assay [6], in [7], in assay [13], in [18], in assay [15] and in [8] was “inactive” throughout. The Potency result in [11] is “inactive”. In addition, the result in assay [14] and in assay [16] was inactive.
`COc1cc(-c2nc(NC(=O)c3cc4cc(C)cc(C)c4n3CC(=O)O)sc2CCC2CCCCC2)c(OC)cc1Cl`: the Potency is 10 µM (active) in [9]; 10 µM (active) in assay [1]; 10 µM (active) in assay [2]; 39.7 µM (active) in [3]; 19.9 µM (active) in [4]; 28.3 µM (active) in [5]. Besides, the values for the Potency in assay [6] and in [8] were 20.1 µM (active) and 49.9 µM (active), respectively. The Potency result in [11] is “inactive”.

The values are drawn from PubChem BioAssay (Tox21).
